Results filed as inconclusive are left out. Active and inactive are the calls of the source. Calls come from the whole dose curve; as a rule, active = well fitted inhibition curve with a large enough effect; inconclusive = small, poorly fitted or top-dose-only effect; inactive = no such curve, though single readings can be large or run the other way.
assay: Primary qHTS for small molecule stabilizers of the endoplasmic reticulum resident proteome: Secreted ER Calcium Modulated Protein (SERCaMP) assay (AID 1508630); conditions: SH-SY5Y GLuc-SERCaMP (Gaussia luciferase released on ER calcium loss) secretion, thapsigargin, luminescence; series mostly up to 38.4 µM; activity change, negative = inhibition: at the top concentration
Source text: Assay Provider: Brandon K. Harvey Ph.D.
National Institute on Drug Abuse, National Institutes of Health, Baltimore, MD
Endoplasmic reticulum (ER) dysregulation is associated with human pathologies including neurodegenerative, cardiovascular, muscular, and diabetic conditions. Maintenance of ER calcium is critical for functions of the ER and its depletion can lead to loss of ER resident proteins, in a process termed exodosis. Therapeutic compounds capable of attenuating the redistribution of ER proteins under pathological conditions may slow or stop disease progression. To identify such compounds, we performed a quantitative high-throughput screen (qHTS) using the SERCaMP assay, which monitors secretion of ER resident proteins triggered by calcium depletion.
SERCaMP was initially developed as a reporter of ER calcium homeostasis using a Gaussia luciferase with a modified signal peptide and carboxy-terminus (GLuc-SERCaMP), modifications that confer secretion of the reporter in response to ER calcium depletion (Henderson et al., 2014). The assay was used to screen 9,501 compounds, including a collection of drugs approved by the FDA (US), EMA (EU), NHI (Japan), and HC (Canada) regulatory agencies (Huang et al., 2011). Since the SERCaMP reporter reflects the exodosis phenomenon (Trychta et al., 2018a), compounds identified in the screen have the potential to prevent exodosis by different mechanisms such as stabilizing ER calcium or augmenting ERS retrieval.
1. Henderson, M.J., Wires, E.S., Trychta, K.A., Richie, C.T., and Harvey, B.K. (2014). SERCaMP: a carboxy-terminal protein modification that enables monitoring of ER calcium homeostasis. Mol Biol Cell 25, 2828-2839.
2. Huang, R., Southall, N., Wang, Y., Yasgar, A., Shinn, P., Jadhav, A., Nguyen, D.T., and Austin, C.P. (2011). The NCGC pharmaceutical collection: a comprehensive resource of clinically approved drugs enabling repurposing and chemical genomics. Sci Transl Med 3, 80ps16.
3. Trychta, K.A., Back, S., Henderson, M.J., and Harvey, B.K. (2018a). KDEL Receptors Are Differentially Regulated to Maintain the ER Proteome under Calcium Deficiency. Cell Rep 25, 1829-1840 e1826.
SEQUENCE No. (1, 2, 3, etc.); […] (e.g., Cells, Incubation, Reagent, etc.); VALUE and DESCRIPTION.
1; Reagent; 5 uL; 1000 SH-SY5Y cells per wells
3; Compound; 23 nL; Control inhibitor / compound library
5; Reagent; 100 nM; Thapsigargin
7; Reagent; 1 uL; 0.5x coelenterazine
8; Detection; Luminescence; ViewLux imaging system
NOTES (numbers refer to sequence above)
1; SH-SY5Y human neuroblastoma cells stably expressing GLuc-SERCaMP (SH-SY5Y-GLuc-ASARTDL) cells were seeded in 1,536 well white tissue culture treated plates (Corning, Cat# 7464) in DMEM-high glucose-sodium pyruvate (ThermoFisher Scientific, Cat #10569) supplemented with 10% bovine growth serum (Hyclone), 10 U/ml penicillin (Gibco), 10 ug/ml streptomycin (Gibco), and 20 mM HEPES.
2; Assay plates were incubated for 5 hour at 37C in a humidified incubator containing 5% CO2.
3; qHTS libraries (23 nl, final concentrations of 1.53 uM, 7.67 uM, 38.3 uM) or controls (neutral control: DMSO, positive control: dantrolene) were added using a Kalypsis pin-tool Robotic System equipped with 1536 pinheads.
4; Cells were then incubated for 16 hours at 37C, 5% CO2.
5; Thapsigargin was added at 100 nM to deplete ER calcium stores.
6; Cells were incubated for 4 hour (37 °C, 5% CO2)
7; Gaussia luciferase in the medium was measured by adding 1 ul of 0.5x coelenterazine (final concentration 0.07x) prepared in Gaussia Luciferase Glow Assay Buffer (Pierce), without addition of the Cell Lysis Buffer Reagent.
8; Luminescence was measured using a ViewLux […] CCD imaging system (Perkin Elmer) equipped with clear filters. […] The same controls were also used for the calculation of the Z' factor, a measure of assay quality control, as previously described (Zhang et al., 1999). […]
% is set by controls: 0 for no effect and ±100 for the full control effect.

Row | Structure (SMILES) | Potency | activity change, negative = inhibition
1 | CCN(CC)CCOc1ccc2c(c1)C(=O)c1cc(OCCN(CC)CC)ccc1-2 | inactive | –
2 | CC(=O)Nc1ncc([N+](=O)[O-])s1 | – | -22.7% (inactive)
3 | C=C[C@@]1(C)CC(=O)[C@]2(O)[C@@]3(C)[C@@H](O)CCC(C)(C)[C@@H]3[C@H](O)[C@H](OC(C)=O)[C@@]2(C)O1 | – | 5.79% (inactive)
4 | CN1CCN(c2cc3c(cc2F)c(=O)c(C(=O)O)cn3-c2ccc(F)cc2)CC1 | – | -16.7% (inactive)
5 | Cc1cn([C@H]2C[C@H](F)[C@@H](CO)O2)c(=O)[nH]c1=O | – | -3.73% (inactive)
6 | CC1(COc2ccc(CC3SC(=O)NC3=O)cc2)CCCCC1 (stereo not given) | inactive | –
7 | CN(C)CCN1C(=O)c2ccccc2N(C)c2ccccc21 | – | -4.24% (inactive)
8 | COc1ccc(CN(CCN(C)C)c2ncccn2)cc1 | – | -18.2% (inactive)
9 | Cc1c[nH]c2ccccc12 | – | -23.8% (inactive)
10 | O=C1c2cccc3c2[C@H](CCC3)CN1[C@@H]1CN2CCC1CC2 | – | -9.91% (inactive)
11 | NS(=O)(=O)c1cc(C(=O)O)cc(N2CCCC2)c1Oc1ccccc1 | – | -13.5% (inactive)
12 | CC(=O)O[C@H]1C[C@@H]2CC[C@@H]3[C@H](CC[C@@]4(C)[C@H]3C[C@H]([N+]3(C)CCCCC3)[C@@H]4OC(C)=O)[C@@]2(C)C[C@@H]1N1CCCCC1 | – | -10.7% (inactive)
13 | CCO[C@@H]1O[C@H](C(COCc2ccccc2)OCc2ccccc2)[C@H](OCc2ccccc2)[C@H]1O (stereo not given in full) | – | -25.6% (inactive)
14 | CCCCC(CC)COC(=O)/C=C/c1ccc(OC)cc1 (stereo not given) | – | -18% (inactive)
15 | CC(=O)OC[C@H]1O[C@@H](n2ncc(=O)[nH]c2=O)[C@H](OC(C)=O)[C@@H]1OC(C)=O | – | 101% (inactive)
16 | CC(=O)OCC1=C(C(=O)O)N2C(=O)[C@@H](NC(=O)CSc3ccncc3)[C@H]2SC1 | – | -25% (inactive)
17 | CCNC(=O)/C=C/c1cccc(Br)c1 | – | -2.43% (inactive)
18 | COc1ccc(-c2cc(C(F)F)nn2-c2ccc(S(N)(=O)=O)cc2)cc1F | – | 28.7% (inactive)
19 | CCOC(=O)[C@H](CCc1ccccc1)N[C@@H](C)C(=O)N1[C@H](C(=O)O)C[C@H]2CCCC[C@@H]21 | – | 4.19% (inactive)
20 | CC(C)(C)NC[C@H](O)COc1cccc2c1CCCC2=O | – | 21.5% (inactive)

Row | Structure (SMILES) | Potency | activity change, negative = inhibition
21 | O=c1[nH]c(=O)n([C@H]2C[C@H](O)[C@@H](CO)O2)cc1F | – | 31.6% (inactive)
22 | C[C@H]1O[C@@H](O[C@H]2CC[C@@]3(C)[C@H](CC[C@@H]4[C@@H]3C[C@@H](O)[C@]3(C)[C@@H](C5=CC(=O)OC5)CC[C@]43O)C2)C[C@H](O)[C@@H]1O[C@H]1C[C@H](O)[C@H](O[C@H]2C[C@H](O)[C@H](O[C@@H]3O[C@H](CO)[C@@H](O)[C@H](O)[C@H]3O)[C@@H](C)O2)[C@@H](C)O1 | – | 59.9% (inactive)
23 | Cc1cc(CC(=O)O)c(C)n1-c1ccc(Cl)cc1 | – | 1.18% (inactive)
24 | O=C(Nc1cccc(C2=NCCN2)c1)Nc1cccc(C2=NCCN2)c1 | – | -23.3% [at 21.6 µM] (inactive)
25 | CCCCCCCCCCCCCC(=O)OC(C)C | – | -23.3% (inactive)
26 | CCc1oc2ccccc2c1C(=O)c1cc(I)c(O)c(I)c1 | – | 3.39% (inactive)
27 | Oc1c(Cl)cc(Cl)c(Cl)c1Cc1c(O)c(Cl)cc(Cl)c1Cl | – | -29.9% (inactive)
28 | CCN(CC)CCNC(=O)c1cc(Br)c(N)cc1OC | – | 5.47% (inactive)
29 | COc1ccc(C(=O)c2ccccc2)c(O)c1 | – | 11.6% (inactive)
30 | OCCOCCN1CCN(C2=Nc3ccccc3Sc3ccccc32)CC1 | – | 26.7% (inactive)
31 | O=S(=O)(O)c1ccc(O)cc1 | – | -28.1% (inactive)
32 | CCCN(CCc1cccs1)[C@H]1CCc2c(O)cccc2C1 | – | -10.4% (inactive)
33 | COc1cc(C)nc(-n2nc(C)cc2OC)n1 | – | -3.69% (inactive)
34 | CCCCCN=C(N)N/N=C/c1c[nH]c2ccc(OC)cc12 | – | 313% (inactive)
35 | CCCCN1C[C@H](O)[C@@H](O)[C@H](O)[C@H]1CO | – | 5.17% (inactive)
36 | CN(C)CCOC(=O)C(c1ccccc1)C1(O)CCCC1 (stereo not given) | – | -32.9% (inactive)
37 | FC1(F)C(F)(F)C(F)(F)C2(F)C(F)(F)C(F)(F)C(F)(F)C(F)(F)C2(F)C1(F)F (stereo not given) | – | -33.7% (inactive)
38 | Cn1c(=O)c2[nH]c(Br)nc2n(C)c1=O | – | -29.4% (inactive)
39 | NC(=S)N/N=C/c1cccnc1 | – | -24.3% (inactive)
40 | CO[C@]12C[C@@H](COC(=O)c3cncc(Br)c3)CN(C)[C@@H]1Cc1cn(C)c3cccc2c13 | – | -8.83% (inactive)
